PubChem BioAssay (NCI)
This is part of a sample that, as a whole, favours compounds with a hit. Of some 83,000 tested, about 20% had one in any assay.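 Single-dose data. Exposure time 48 hours. Values below 10 considered active.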 Calls of active or inactive are those of the source.

These compounds were tested on MDA-MB-468 breast (assay: NCI-60 one-dose screen, 48 h (100 = growth as untreated, 0 = no growth, -100 = all killed)). Conditions: 10 µM unless noted.

With `O=C(/C(=C/c1ccccc1)CN1CCCCC1)c1ccccc1` as the compound, how does the growth read?
The growth was -72.8% (active).

`OC1CCN(CCCOc2c3ccccc3nc3c2oc2ccc(Cl)cc23)CC1` was tested. Which growth did it give?
The growth was -8.36% (active).

Which growth does the source give for `CN(C)CCCOc1ccc(OCCCN(C)C)c2c1C(=O)c1ccccc1C2=O` here?
Its growth is -33.7% (active).
